Laboratory results as given in PubChem BioAssay (EPA / NIEHS).
The source made the active and inactive calls. How the source made its calls: active means hit-call score of the fitted dose curve at least 0.9, where 1 is the maximum; inactive means score below 0.9.

Key:
Details in all cases: mRNA level, 48 h; actives raise or lower the signal
[1] = read-out: JUN Transcription Factor, JUN (gene 3725); experiment: LTEA_HepaRG_JUN: Life Technologies and Expression Analysis (LTEA) Assay for JUN Transcription Factor using HepaRG (AID 2283513)
Summary of the method: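 Human HepaRG liver cells receive test chemicals in 0.5% DMSO for 48 h across an eight-point range topping at 100 uM. Expression changes in JUN are scored in both directions against the DMSO vehicle.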

[2] = read-out: Lipase C (LIPC), LIPC (gene 3990); experiment: LTEA_HepaRG_LIPC: Life Technologies and Expression Analysis (LTEA) Assay for Lipase C (LIPC) using HepaRG (AID 2283514)
Summary of the method: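 Differentiated human HepaRG cells in serum-free induction medium were exposed in duplicate for 48 h to eight concentrations (top 100 uM, half-log steps, 0.5% DMSO). LIPC mRNA was quantified by TaqMan qRT-PCR, normalized to ACTB, GAPDH and POLR2A, with bidirectional fitting versus DMSO.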

[3] = read-out: Lipoprotein lipase (LPL), LPL (gene 4023); experiment: LTEA_HepaRG_LPL: Life Technologies and Expression Analysis (LTEA) Assay for Lipoprotein lipase (LPL) using HepaRG (AID 2283515)
Summary of the method: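 Differentiated human HepaRG cells in serum-free induction medium were exposed in duplicate for 48 h to eight half-log concentrations (top 100 uM) in 0.5% DMSO. LPL mRNA was quantified by TaqMan qRT-PCR, normalized to ACTB, GAPDH and POLR2A.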

[4] = read-out: MicroRNA 122 (MIR122), gene 406906; experiment: LTEA_HepaRG_MIR122: Life Technologies and Expression Analysis (LTEA) Assay for MicroRNA 122 (MIR122) using HepaRG (AID 2283516); further: the transcript read is the microRNA miR-122
Summary of the method: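 HepaRG, 48 h exposure, 8-pt half-log from 100 uM, 0.5% DMSO; TaqMan qRT-PCR; bidirectional fit vs DMSO.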

[5] = read-out: matrix metalloproteinase-10 (MMP10), MMP10 (gene 4319); experiment: LTEA_HepaRG_MMP10: Life Technologies and Expression Analysis (LTEA) Assay for matrix metalloproteinase-10 (MMP10) using HepaRG (AID 2283517)
Summary of the method: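 HepaRG, collagen I, ~100,000 cells/well; serum-free induction medium; 48 h exposure, duplicate, 8-pt half-log to 100 uM, 0.5% DMSO. Readout: TaqMan qRT-PCR, normalized to ACTB/GAPDH/POLR2A; bidirectional fit vs DMSO.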

[6] = read-out: MYC, MYC (gene 4609); experiment: LTEA_HepaRG_MYC: Life Technologies and Expression Analysis (LTEA) Assay for MYC using HepaRG (AID 2283518)
Summary of the method: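 Cells are thawed, plated and cultured 48 h, then treated for 48 h with test chemicals (eight half-log concentrations from 100 uM, 0.5% DMSO vehicle). RNA is isolated and MYC expression quantified by qRT-PCR against three housekeeping genes.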

[7] = read-out: matrix metalloproteinase-3 (MMP3), MMP3 (gene 4314); experiment: LTEA_HepaRG_MMP3: Life Technologies and Expression Analysis (LTEA) Assay for matrix metalloproteinase-3 (MMP3) using HepaRG (AID 2283519)
Summary of the method: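 Differentiated human HepaRG cells, plated 48 h on collagen I, were exposed in duplicate for 48 h in serum-free induction medium to eight half-log concentrations up to 100 uM in 0.5% DMSO. MMP3 mRNA was quantified by TaqMan qRT-PCR, normalised to ACTB, GAPDH and POLR2A.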

[8] = read-out: Paternally Expressed 10 (PEG10), PEG10 (gene 23089); experiment: LTEA_HepaRG_PEG10: Life Technologies and Expression Analysis (LTEA) Assay for Paternally Expressed 10 (PEG10) using HepaRG (AID 2283520)
Summary of the method: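 Chemicals tested on HepaRG cells for 48 h, highest concentration 100 uM. PEG10 expression assessed by qRT-PCR relative to DMSO control.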

[9] = read-out: Nuclear factor NF-kappa-B p105 subunit (Homo sapiens) (UniProt P19838); experiment: LTEA_HepaRG_NFKB1: Life Technologies and Expression Analysis (LTEA) Assay for Nuclear Factor Kappa B Subunit 1 (NFKB1) using HepaRG (AID 2283521)
Summary of the method: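 NFKB1 transcript was measured by TaqMan qRT-PCR on Fluidigm arrays, normalised to three housekeeping genes and fitted in both directions against 0.5% DMSO. HepaRG cells were dosed in duplicate for 48 h in serum-free induction medium, eight half-log steps from 100 uM.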

[10] = read-out: Protein phosphatase 2A (PPP2R4), PTPA (gene 5524); experiment: LTEA_HepaRG_PPP2R4: Life Technologies and Expression Analysis (LTEA) Assay for Protein phosphatase 2A (PPP2R4) using HepaRG (AID 2283522)
Summary of the method: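 Gene-expression endpoint in HepaRG hepatic cells: 48 h treatment across eight half-log concentrations up to 100 uM in 0.5% DMSO. PPP2R4 mRNA by qRT-PCR, normalized to three endogenous control genes.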

[11] = read-out: Phosphatase and tensin (PTEN), PTEN (gene 5728); experiment: LTEA_HepaRG_PTEN: Life Technologies and Expression Analysis (LTEA) Assay for Phosphatase and tensin (PTEN) using HepaRG (AID 2283523)
Summary of the method: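 Differentiated human HepaRG cells, plated 48 h then switched to serum-free induction medium, were exposed in duplicate for 48 h to eight half-log concentrations up to 100 uM in 0.5% DMSO. PTEN mRNA measured by TaqMan qRT-PCR, normalized to ACTB/GAPDH/POLR2A, bidirectional fit versus DMSO.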

[12] = read-out: solute carrier (SLC22A1), SLC22A1 (gene 6580); experiment: LTEA_HepaRG_SLC22A1: Life Technologies and Expression Analysis (LTEA) Assay for solute carrier (SLC22A1) using HepaRG (AID 2283524)
Summary of the method: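 Human HepaRG cells were plated 48 h, switched to serum-free induction medium, then exposed in duplicate for 48 h to 8-point half-log series from 100 uM in 0.5% DMSO. SLC22A1 mRNA measured by qRT-PCR, normalized to ACTB/GAPDH/POLR2A, fitted bidirectionally versus DMSO.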

[13] = read-out: Pyruvate Dehydrogenase Kinase 4 (PDK4), PDK4 (gene 5166); experiment: LTEA_HepaRG_PDK4: Life Technologies and Expression Analysis (LTEA) Assay for Pyruvate Dehydrogenase Kinase 4 (PDK4) using HepaRG (AID 2283525)
Summary of the method: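 Differentiated human HepaRG cells, pre-cultured 48 h, were exposed in duplicate for 48 h in serum-free induction medium to eight half-log concentrations up to 100 uM in 0.5% DMSO. PDK4 mRNA was quantified by qRT-PCR, normalized to ACTB, GAPDH and POLR2A, bidirectional fitting versus DMSO.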

[14] = read-out: NAD(P)H dehydrogenase [quinone] 1 (NQO1), NQO1 (gene 1728); experiment: LTEA_HepaRG_NQO1: Life Technologies and Expression Analysis (LTEA) Assay for NAD(P)H dehydrogenase [quinone] 1 (NQO1) using HepaRG (AID 2283526)
Summary of the method: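 Human HepaRG hepatic cells received chemicals for 48 h in serum-free induction medium with 0.5% DMSO, up to 100 uM. Expression was assessed by TaqMan qRT-PCR against housekeeping controls and fitted bidirectionally against DMSO.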

[15] = read-out: Nuclear factor erythroid 2-related factor 2 (Homo sapiens) (UniProt Q16236); experiment: LTEA_HepaRG_NFE2L2: Life Technologies and Expression Analysis (LTEA) Assay for Nuclear factor erythroid 2-related factor 2 (NFE2L2) Transcription Factor using HepaRG (AID 2283527)
Summary of the method: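 Differentiated human HepaRG cells in serum-free induction medium were exposed for 48 h to eight concentrations (top 100 uM, half-log dilutions, 0.5% DMSO), in duplicate. NFE2L2 mRNA was quantified by TaqMan qRT-PCR, normalized to ACTB, GAPDH and POLR2A, with bidirectional fitting versus DMSO.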

[16] = read-out: succinate dehydrogenase complex iron sulfur subunit B (SDHB), SDHB (gene 6390); experiment: LTEA_HepaRG_SDHB: Life Technologies and Expression Analysis (LTEA) Assay for succinate dehydrogenase complex iron sulfur subunit B (SDHB) using HepaRG (AID 2283528)
Summary of the method: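 SDHB transcript level read by TaqMan qRT-PCR, housekeeping-normalised (ACTB, GAPDH, POLR2A), after 48 h chemical treatment of plated HepaRG cells; eight concentrations top 100 uM, half-log steps, 0.5% DMSO, duplicates; fitted both directions against DMSO.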

[17] = read-out: Signal transducer and activator of transcription 3 (Homo sapiens) (UniProt P40763); experiment: LTEA_HepaRG_STAT3: Life Technologies and Expression Analysis (LTEA) Assay for Signal transducer and activator of transcription (STAT3) using HepaRG (AID 2283529)
Summary of the method: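 Differentiated human HepaRG cells in serum-free induction medium were exposed in duplicate for 48 h to eight half-log concentrations up to 100 uM in 0.5% DMSO. STAT3 mRNA was quantified by TaqMan qRT-PCR, normalized to ACTB, GAPDH and POLR2A, and fitted bidirectionally against DMSO.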

[18] = read-out: solute carrier (SLCO1B1), SLCO1B1 (gene 10599); experiment: LTEA_HepaRG_SLCO1B1: Life Technologies and Expression Analysis (LTEA) Assay for solute carrier (SLCO1B1) using HepaRG (AID 2283530)
Summary of the method: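 Gain or loss of SLCO1B1 mRNA is fitted against the 0.5% DMSO vehicle in human HepaRG liver cells treated 48 h at up to 100 uM in half-log steps. Expression comes from qRT-PCR normalized to endogenous controls.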

[19] = read-out: sulfotransferase 2A1 (SULT2A1), SULT2A1 (gene 6822); experiment: LTEA_HepaRG_SULT2A1: Life Technologies and Expression Analysis (LTEA) Assay for sulfotransferase 2A1 (SULT2A1) using HepaRG (AID 2283531)
Summary of the method: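 Cells were plated and cultured 48 h, switched to serum-free induction medium, then dosed in duplicate for 48 h (8 concentrations, max 100 uM). RNA was isolated and SULT2A1 expression measured by qRT-PCR; gain or loss of signal fitted relative to DMSO.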

[20] = read-out: Transforming Growth Factor (TGFA), TGFA (gene 7039); experiment: LTEA_HepaRG_TGFA: Life Technologies and Expression Analysis (LTEA) Assay for Transforming Growth Factor (TGFA) using HepaRG (AID 2283532)
Summary of the method: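 Differentiated human HepaRG cells, plated 48 h then switched to serum-free induction medium, were exposed in duplicate for 48 h to 8-point half-log series from 100 uM in 0.5% DMSO. TGFA mRNA measured by qRT-PCR, normalized to ACTB/GAPDH/POLR2A, bidirectional fit versus DMSO.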

Measured: AC50

Nuclear factor erythroid 2-related factor 2 (Homo sapiens), sequence (Q16236 whole entry, looked up): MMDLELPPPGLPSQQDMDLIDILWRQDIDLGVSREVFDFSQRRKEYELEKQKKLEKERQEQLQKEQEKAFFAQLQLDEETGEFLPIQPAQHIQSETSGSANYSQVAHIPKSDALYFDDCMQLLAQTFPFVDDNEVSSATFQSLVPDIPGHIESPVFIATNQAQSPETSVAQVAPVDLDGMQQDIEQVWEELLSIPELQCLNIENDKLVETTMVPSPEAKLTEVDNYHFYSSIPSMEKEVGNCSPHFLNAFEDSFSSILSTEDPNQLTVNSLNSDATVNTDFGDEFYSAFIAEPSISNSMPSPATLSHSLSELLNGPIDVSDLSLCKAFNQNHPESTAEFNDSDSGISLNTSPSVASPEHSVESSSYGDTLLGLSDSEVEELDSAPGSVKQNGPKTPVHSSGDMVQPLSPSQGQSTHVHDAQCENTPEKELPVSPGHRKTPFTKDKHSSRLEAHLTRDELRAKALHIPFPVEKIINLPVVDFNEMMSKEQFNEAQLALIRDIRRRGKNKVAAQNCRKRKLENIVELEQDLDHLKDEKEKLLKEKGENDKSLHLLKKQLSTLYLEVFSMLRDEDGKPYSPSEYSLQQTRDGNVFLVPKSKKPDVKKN
Signal transducer and activator of transcription 3 (Homo sapiens), sequence (P40763 whole entry, looked up): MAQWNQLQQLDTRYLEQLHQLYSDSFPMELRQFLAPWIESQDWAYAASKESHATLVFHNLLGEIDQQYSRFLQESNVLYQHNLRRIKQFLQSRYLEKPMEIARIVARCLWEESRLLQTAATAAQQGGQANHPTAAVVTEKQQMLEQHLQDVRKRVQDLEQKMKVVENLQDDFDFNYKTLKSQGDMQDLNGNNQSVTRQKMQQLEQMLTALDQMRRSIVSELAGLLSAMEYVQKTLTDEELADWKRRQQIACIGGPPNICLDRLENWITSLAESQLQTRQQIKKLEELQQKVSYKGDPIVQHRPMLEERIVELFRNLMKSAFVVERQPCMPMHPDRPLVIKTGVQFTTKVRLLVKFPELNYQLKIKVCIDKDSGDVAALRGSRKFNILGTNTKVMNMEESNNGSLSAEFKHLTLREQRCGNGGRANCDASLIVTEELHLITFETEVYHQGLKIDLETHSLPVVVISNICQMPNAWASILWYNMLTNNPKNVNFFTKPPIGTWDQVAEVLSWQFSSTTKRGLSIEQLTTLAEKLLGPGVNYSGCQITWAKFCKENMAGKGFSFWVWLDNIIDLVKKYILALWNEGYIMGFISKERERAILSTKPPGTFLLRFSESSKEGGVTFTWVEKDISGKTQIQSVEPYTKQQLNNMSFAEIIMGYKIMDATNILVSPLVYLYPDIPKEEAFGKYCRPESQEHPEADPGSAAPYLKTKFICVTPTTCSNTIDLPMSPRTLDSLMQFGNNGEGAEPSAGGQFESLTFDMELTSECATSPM
Nuclear factor NF-kappa-B p105 subunit (Homo sapiens), sequence (P19838 whole entry, looked up): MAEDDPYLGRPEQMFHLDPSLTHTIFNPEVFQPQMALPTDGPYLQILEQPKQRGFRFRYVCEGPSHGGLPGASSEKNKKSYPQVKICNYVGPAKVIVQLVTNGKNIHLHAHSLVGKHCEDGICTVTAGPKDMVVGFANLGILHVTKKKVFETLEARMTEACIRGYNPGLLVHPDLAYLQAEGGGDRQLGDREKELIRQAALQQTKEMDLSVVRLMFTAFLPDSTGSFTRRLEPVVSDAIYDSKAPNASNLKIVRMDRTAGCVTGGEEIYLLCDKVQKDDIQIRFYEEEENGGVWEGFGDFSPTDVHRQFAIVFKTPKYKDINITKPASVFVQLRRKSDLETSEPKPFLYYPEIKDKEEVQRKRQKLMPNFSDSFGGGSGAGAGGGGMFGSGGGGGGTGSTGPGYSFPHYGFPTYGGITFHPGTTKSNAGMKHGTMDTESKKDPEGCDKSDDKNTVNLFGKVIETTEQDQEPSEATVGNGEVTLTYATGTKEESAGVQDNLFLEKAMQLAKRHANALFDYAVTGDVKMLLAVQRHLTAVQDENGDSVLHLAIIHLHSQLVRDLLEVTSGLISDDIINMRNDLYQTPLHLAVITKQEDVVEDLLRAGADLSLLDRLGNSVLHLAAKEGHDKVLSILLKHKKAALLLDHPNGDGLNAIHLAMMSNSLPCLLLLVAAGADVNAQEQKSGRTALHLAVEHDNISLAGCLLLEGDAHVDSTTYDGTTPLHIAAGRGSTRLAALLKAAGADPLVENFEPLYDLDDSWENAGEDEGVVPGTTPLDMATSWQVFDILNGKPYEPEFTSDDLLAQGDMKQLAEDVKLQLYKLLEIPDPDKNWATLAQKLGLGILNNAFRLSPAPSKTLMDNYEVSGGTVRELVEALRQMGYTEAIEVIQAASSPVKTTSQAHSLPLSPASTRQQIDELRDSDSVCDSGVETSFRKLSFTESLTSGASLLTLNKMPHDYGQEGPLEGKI

CCCCCCOC(=O)CC(CC(=O)OCCCCCC)(OC(=O)CCC)C(=O)OCCCCCC
inactive: all assays above

O=C(O)c1cccc(C(=O)O)c1
not listed: [9]
inactive: all other assays above

CCCCCCCCCCCCCCCCOS(=O)(=O)O
active: [12] 38.6 µM | [13] 10.8 µM
not listed: [9]
inactive: all other assays above

CNC(C)=O
not listed: [9]
inactive: all other assays above

COCc1nnc(-c2ccc[n+]([O-])c2)n1-c1c(Cl)c(Cl)cc2[nH]c(=O)c(=O)[nH]c12
not listed: [9]
inactive: all other assays above
